According to PubChem BioAssay:
Calls of active or inactive are those of the source. Unless noted, the rule behind the calls is not given here.

Key:
[1] = anti-His antibody binders, primary screen, artefact control for SMM control protein annotation, biochemical, small-molecule microarray, 635 nm fluorescence (AID 1128); details: anti-His Alexa647 antibody binding, higher = more signal;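 note: score merges feature fluorescence with signal-to-noise for each printed compound spot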
[2] = test system: Human papillomavirus type 1a E7 protein (residues 1-88); assay: HPV1a E7 small-molecule binders, primary screen, biochemical, small-molecule microarray, residues 1-88, 635 nm (AID 1129); details: small-molecule microarray binding, fluorescence 635 nm; higher = more signal
[3] = target: Focal adhesion kinase 1 (Homo sapiens) (UniProt Q05397); assay: small-molecule microarray binders of FAK, primary screen, biochemical, 635/667 nm fluorescence, BSA, DTT (AID 1130); details: PTK2 binding, 635 nm fluorescence, higher = more signal;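 note: composite of spot emission at 667 nm and signal to noise over triplicate slides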
[4] = test system: Fibrinogen (Alexa647-labelled); assay: fibrinogen binders on compound microarrays, profiling panel, artefact control for SMM control-protein annotation, biochemical, small-molecule microarray, 635/667 nm fluorescence (AID 1131); details: fibrinogen-A647 binding fluorescence, higher = more signal;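 note: z-score merges 667 nm fluorescence with per-spot signal-to-noise over triplicate slides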
[5] = target: Follistatin (Homo sapiens) (UniProt P19883); assay: follistatin binders on small-molecule microarrays, primary screen, biochemical, small-molecule microarray, 635/667 nm fluorescence (AID 1132); details: FST binding, 635 nm fluorescence, higher = more signal
[6] = target: Fibroblast growth factor 2 (Homo sapiens) (UniProt P09038); assay: FGF2 binders on small-molecule microarrays, primary screen, biochemical, small-molecule microarray, 635/667 nm fluorescence (AID 1133); details: small-molecule microarray binding, FGF2, fluorescence 635/667; higher = more signal
[7] = mitochondrial membrane potential change in A549 cells, profiling panel, cell-based, JC-1 fluorescence, basal, 24 h, 100 nL (AID 1138); details: higher = more signal;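 note: A549 lung adenocarcinoma cells under basal conditions with no added stimulus; test concentration not given here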
[8] = test system: Lefty1; assay: Lefty1 binders on small-molecule microarrays, primary screen, biochemical, small-molecule microarray, 635/667 nm fluorescence (AID 1139); details: small-molecule microarray binding, fluorescence 635/667; higher = more signal
[9] = test system: wheat germ agglutinin (Triticum aestivum), Alexa647-labelled; assay: wheat germ agglutinin binders on compound microarrays, profiling panel, artefact control for SMM control-protein annotation, biochemical, small-molecule microarray, 635/667 nm fluorescence (AID 1140); details: WGA-A647 binding, 635 nm fluorescence, higher = more signal;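 note: score merges 667 nm feature emission with signal to noise over triplicate slides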
[10] = target: Luciferin 4-monooxygenase (Photinus pyralis) (UniProt P08659); assay: firefly luciferase enzyme inhibitors, primary screen, biochemical, luminescence, purified enzyme, 2006 set (AID 1141); details: SteadyGlo luminescence, 30 min, higher = more signal, called active from +8 up or from −8 down;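 note: cell-free assay with purified firefly luciferase at 100 ng per well in PBS; test concentration not given here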
[11] = test system: Wnt5a (protein binding on small-molecule microarray); assay: Wnt5a binders on small-molecule microarray, primary screen, biophysical, 635/667 nm fluorescence (AID 1142); details: 635 nm fluorescence, higher = more signal;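 note: fluorescence read at 667 nm with signal to noise per printed feature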
[12] = cell viability in Huh7 cells, primary screen, cytotoxicity control for HCV replication inhibitor project, CellTiter-Glo luminescence, basal, 48 h (AID 1143); details: Huh7 HCV replicon, higher = more signal, called active from +8 up or from −8 down;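 note: Huh7 hepatoma cells carrying a hepatitis C replication reporter with no stimulus; test concentration not given here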
[13] = P. aeruginosa biofilm formation inhibitors, primary screen, PAO1 strain, BacTiter-Glo luminescence, LB-PBS (AID 1144); details: 12 h, higher = more signal
[14] = CREB reporter modulators without forskolin, primary screen, cell-based, PC12, CRE-LacZ reporter, unstimulated (AID 1145); details: no forskolin, luminescence, 4.5 h, higher = more signal, called active from +8 up or from −8 down
[15] = CREB reporter modulators under forskolin, primary screen, cell-based, PC12, CRE-LacZ reporter, forskolin-stimulated (AID 1146); details: luminescence, 4.5 h, higher = more signal, called active from +8 up or from −8 down;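 note: PC12 cells with 6xCRE LacZ reporter stimulated by forskolin 10 µM; beta-galactosidase reporter signal reflecting CREB driven transcription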
[16] = target: Streptavidin (Streptomyces avidinii) (UniProt P22629); assay: streptavidin binders on small-molecule microarray, primary screen, artefact control for SMM compound annotation, biophysical, 635/667 nm fluorescence (AID 1147); details: streptavidin binding, higher = more signal;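 note: signal reflects streptavidin binding to arrayed compounds as a control protein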
[17] = small-molecule binders of probe aInhba, primary screen, biochemical, small-molecule microarray, 635/667 nm fluorescence (AID 1148); details: higher = more signal;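 note: score merges 667nm spot fluorescence with signal-to-noise for antibody binding to printed compounds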
[18] = target: Torsin-1A (Homo sapiens) (UniProt O14656); assay: torsin A binders from cell lysate, primary screen, small-molecule microarray, wild-type, 635/667 nm (AID 1149); details: COS7 hTOR1A-WT lysate, 635 nm fluorescence, higher = more signal
[19] = target: Torsin-1A (Homo sapiens) (UniProt O14656); assay: small-molecule binders of mutant TOR1A in lysate, primary screen, cell lysate, small-molecule microarray, COS7 lysate, 635/667 nm fluorescence (AID 1150); details: COS7 hTOR1A mutant lysate, 635 nm fluorescence, higher = more signal;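 note: score pools 667 nm emission and signal to noise measuring lysate protein binding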
[20] = test system: Sonic hedgehog protein (Shh); assay: small-molecule binders of Shh protein, primary screen, biochemical, small-molecule microarray, 635/667 nm fluorescence (AID 1151); details: small-molecule microarray binding, 635 nm fluorescence; higher = more signal;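 note: Shh protein binding to compounds spotted on small-molecule microarray slides; score combines spot fluorescence intensity with signal-to-noise across triplicate slides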

Chain of Fibroblast growth factor 2 (Homo sapiens) (P09038 whole entry, looked up): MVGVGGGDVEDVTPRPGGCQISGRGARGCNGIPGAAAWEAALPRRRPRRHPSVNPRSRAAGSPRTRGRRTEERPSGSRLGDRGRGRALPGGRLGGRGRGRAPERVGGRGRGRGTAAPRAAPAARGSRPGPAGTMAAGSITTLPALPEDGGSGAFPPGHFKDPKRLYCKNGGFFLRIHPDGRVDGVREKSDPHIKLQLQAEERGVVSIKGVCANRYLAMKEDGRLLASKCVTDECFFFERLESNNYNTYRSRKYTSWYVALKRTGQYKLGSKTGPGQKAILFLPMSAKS
Chain of Torsin-1A (Homo sapiens) (O14656 whole entry, looked up): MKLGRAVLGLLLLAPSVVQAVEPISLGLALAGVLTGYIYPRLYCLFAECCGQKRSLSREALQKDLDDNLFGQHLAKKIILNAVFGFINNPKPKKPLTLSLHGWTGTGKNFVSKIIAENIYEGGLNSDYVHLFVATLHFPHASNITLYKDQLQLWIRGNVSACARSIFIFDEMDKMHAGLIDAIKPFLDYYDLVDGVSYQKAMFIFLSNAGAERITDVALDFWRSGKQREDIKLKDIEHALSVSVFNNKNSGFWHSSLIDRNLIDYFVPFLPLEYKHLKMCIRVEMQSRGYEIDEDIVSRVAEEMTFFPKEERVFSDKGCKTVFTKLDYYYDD
Chain of Luciferin 4-monooxygenase (Photinus pyralis) (P08659 whole entry, looked up): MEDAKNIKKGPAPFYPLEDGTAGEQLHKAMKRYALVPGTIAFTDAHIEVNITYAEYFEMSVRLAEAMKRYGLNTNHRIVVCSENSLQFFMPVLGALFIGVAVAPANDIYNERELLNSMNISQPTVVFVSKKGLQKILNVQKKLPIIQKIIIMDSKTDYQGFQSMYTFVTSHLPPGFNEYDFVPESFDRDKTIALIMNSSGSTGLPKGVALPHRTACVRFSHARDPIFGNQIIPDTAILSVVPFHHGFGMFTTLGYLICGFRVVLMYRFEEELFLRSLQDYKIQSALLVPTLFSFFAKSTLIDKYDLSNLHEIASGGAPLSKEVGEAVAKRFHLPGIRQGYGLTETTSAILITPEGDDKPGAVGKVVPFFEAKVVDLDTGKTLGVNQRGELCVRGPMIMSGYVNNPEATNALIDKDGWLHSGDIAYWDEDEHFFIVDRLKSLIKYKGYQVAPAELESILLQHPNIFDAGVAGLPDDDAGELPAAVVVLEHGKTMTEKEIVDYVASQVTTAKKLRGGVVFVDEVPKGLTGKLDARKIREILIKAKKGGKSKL
Chain of Streptavidin (Streptomyces avidinii) (P22629 whole entry, looked up): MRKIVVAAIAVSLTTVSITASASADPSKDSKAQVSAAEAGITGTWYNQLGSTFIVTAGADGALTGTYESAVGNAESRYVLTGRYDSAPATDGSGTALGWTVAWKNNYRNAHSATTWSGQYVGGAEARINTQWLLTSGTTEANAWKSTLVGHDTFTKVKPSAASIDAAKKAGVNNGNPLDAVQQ
Chain of Follistatin (Homo sapiens) (P19883 whole entry, looked up): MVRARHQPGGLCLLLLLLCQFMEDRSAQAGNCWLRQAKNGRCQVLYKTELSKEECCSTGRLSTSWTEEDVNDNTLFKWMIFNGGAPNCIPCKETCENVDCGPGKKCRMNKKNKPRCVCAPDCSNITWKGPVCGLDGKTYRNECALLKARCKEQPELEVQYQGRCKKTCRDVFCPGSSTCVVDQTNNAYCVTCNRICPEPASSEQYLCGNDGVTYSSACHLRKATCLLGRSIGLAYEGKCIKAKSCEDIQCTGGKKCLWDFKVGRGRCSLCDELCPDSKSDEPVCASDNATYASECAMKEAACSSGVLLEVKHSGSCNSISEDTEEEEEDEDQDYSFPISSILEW
Chain of Focal adhesion kinase 1 (Homo sapiens) (Q05397 whole entry, looked up): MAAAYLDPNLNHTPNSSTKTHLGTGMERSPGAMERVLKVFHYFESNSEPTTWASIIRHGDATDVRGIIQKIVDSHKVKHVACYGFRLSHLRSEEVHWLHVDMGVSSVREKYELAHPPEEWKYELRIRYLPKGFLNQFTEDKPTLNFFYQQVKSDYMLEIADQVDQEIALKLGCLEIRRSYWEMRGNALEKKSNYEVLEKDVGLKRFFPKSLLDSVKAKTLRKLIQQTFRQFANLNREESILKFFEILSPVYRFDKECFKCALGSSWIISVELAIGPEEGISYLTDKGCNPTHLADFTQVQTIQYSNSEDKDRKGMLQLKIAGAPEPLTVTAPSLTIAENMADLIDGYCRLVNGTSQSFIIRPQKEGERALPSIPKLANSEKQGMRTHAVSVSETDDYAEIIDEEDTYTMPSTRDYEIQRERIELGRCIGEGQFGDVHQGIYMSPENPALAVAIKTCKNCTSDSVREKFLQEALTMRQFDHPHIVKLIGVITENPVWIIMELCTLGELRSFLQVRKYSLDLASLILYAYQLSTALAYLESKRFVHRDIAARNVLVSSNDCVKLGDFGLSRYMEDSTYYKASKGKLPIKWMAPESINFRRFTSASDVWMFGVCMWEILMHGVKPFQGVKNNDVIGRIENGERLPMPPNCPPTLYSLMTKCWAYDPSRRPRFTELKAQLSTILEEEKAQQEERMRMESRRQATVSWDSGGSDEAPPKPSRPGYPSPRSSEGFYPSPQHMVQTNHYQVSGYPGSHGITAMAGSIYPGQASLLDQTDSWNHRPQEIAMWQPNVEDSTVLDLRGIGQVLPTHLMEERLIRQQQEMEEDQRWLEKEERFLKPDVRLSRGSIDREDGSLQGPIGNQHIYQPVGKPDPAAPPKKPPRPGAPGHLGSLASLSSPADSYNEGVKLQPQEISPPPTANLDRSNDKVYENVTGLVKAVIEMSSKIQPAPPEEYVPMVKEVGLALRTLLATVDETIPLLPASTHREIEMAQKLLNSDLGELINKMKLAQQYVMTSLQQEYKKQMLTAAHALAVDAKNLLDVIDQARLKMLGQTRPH

| Compound | composite z-score [1] | composite z-score [2] | composite z-score [3] | composite z-score [4] | composite z-score [5] | composite z-score [6] | z-score [7] | composite z-score [8] | composite z-score [9] | z-score [10] | composite z-score [11] | z-score [12] | z-score [13] | z-score [14] | z-score [15] | composite z-score [16] | composite z-score [17] | composite z-score [18] | composite z-score [19] | composite z-score [20] |
| --- | --- | --- | --- | --- | --- | --- | --- | --- | --- | --- | --- | --- | --- | --- | --- | --- | --- | --- | --- | --- |
| CC(C)C(=C=CC[C@H](O)c1ccc(OCCO)cc1)C[C@H](O)c1ccccn1 | 0.923 | 0.955 | 0.104 | 0.3 | 0.135 | -0.139 | 1.51 | 0.334 | 0.0804 | -2.27 (inactive) | 0.149 | -1.8 (inactive) | -0.576 (inactive) | 5.48 (inactive) | -1.06 (inactive) | -0.573 | -0.0986 | 0.743 | 0.995 | 0.823 |
| O=C1c2ccccc2[C@](Cc2ccccc2I)(C(=O)NCC(F)(F)F)[C@H](c2ccc(CO)cc2)N1C1CCCCC1 | 1.64 | 1.21 | -0.003 | 0.964 | 0.846 | 0.18 | 2.17 | 0.289 | 0.856 | -1.61 (inactive) | 0.2 | -0.772 (inactive) | 1.01 (inactive) | 0.324 (inactive) | 2.63 (inactive) | 1.1 | 0.029 | 0.365 | 0.936 | 0.176 |
| O=C1O[C@H](c2ccccc2)[C@H](c2ccccc2)N2[C@H]1[C@@H](C(=O)Nc1nc3ccccc3s1)[C@]1(C(=O)Nc3ccc(C#CCCO)cc31)[C@H]2c1ccc(O)cc1 | 0.917 | 1.18 | 0.306 | 0.982 | 1.26 | 0.585 | -2.34 | 1.23 | 1.1 | 0.198 (inactive) | -0.11 | 0.358 (inactive) | -0.911 (inactive) | -0.141 (inactive) | -0.782 (inactive) | 1.09 | -0.176 | 0.232 | 0.7 | 1.36 |
| CC(CO)N1C(=O)[C@@H]2[C@H]3C(=O)OCC=C[C@H]3OC23C=CCN(C(C)(C)C)C(=O)[C@@H]13 (stereo not given in full) | -1.15 | -0.833 | -0.367 | -0.591 | -0.187 | -0.0701 | -0.28 | -0.114 | -0.104 | -0.069 (inactive) | -0.329 | -0.304 (inactive) | 1.15 (inactive) | -0.354 (inactive) | -0.304 (inactive) | 0.769 | -0.154 | -1.5 | -0.163 | -0.405 |
| C=CCNC(=O)[C@@H]1[C@H]2C(=O)O[C@H](c3ccccc3)[C@H](c3ccccc3)N2[C@H](c2ccc(O)cc2)[C@@]12C(=O)N(C(=O)OCCOC)c1ccc(C#CC3(O)CCCCCC3)cc12 | -0.461 | -1.32 | -0.365 | -2.02 | -1.01 | -1.93 | 0.426 | -0.624 | -0.556 | 0.779 (inactive) | -1.3 | -1.16 (inactive) | -0.53 (inactive) | -1.28 (inactive) | 0.142 (inactive) | -1.23 | -0.204 | -1.68 | -1.47 | -0.382 |
| O=C1O[C@@H](c2ccccc2)[C@@H](c2ccccc2)N2[C@@H](c3ccc(O)cc3)[C@]3(C(=O)Nc4ccc(C#CC5=CCCCC5)cc43)[C@@H](C(=O)NC[C@H](O)c3ccccc3)[C@H]12 | 0.219 | 1.19 | 0.134 | 0.925 | 1.45 | 1.69 | -0.945 | 0.907 | 1 | -1.38 (inactive) | 0.361 | -3.48 (inactive) | -1.16 (inactive) | -0.0246 (inactive) | -0.199 (inactive) | 0.212 | 0.0833 | 0.675 | 0.677 | 1.48 |
| CN(C)C(=O)[C@@]1(CCS(=O)(=O)c2ccccc2)N=C(c2ccc(OCCCO)cc2)O[C@H]1c1ccccc1 | 2.36 | 1.23 | 0.365 | 0.983 | 1.02 | -0.663 | 0.635 | -0.502 | 1.18 | -0.525 (inactive) | 0.543 | -3.07 (inactive) | 1.02 (inactive) | 0.652 (inactive) | -0.481 (inactive) | 0.926 | 0.0155 | 1.05 | 0.548 | -1.01 |
| C=C(COC)/C(=C/C[C@H](OC(C)=O)c1ccc(OCCO)cc1)c1cc(C(=O)OC)ccc1OC | 0.544 | 1.07 | 0.514 | 0.436 | 1.35 | 1.67 | 2.8 | 1.66 | 0.395 | -1.71 (inactive) | 0.39 | -0.519 (inactive) | -0.339 (inactive) | 13.8 (active) | 0.696 (inactive) | -0.313 | 0.0566 | 2.01 | 0.524 | 1.92 |
| CN1C(=O)C2C=CC(C(O)c3ccc(F)cc3)N(Nc3ccccc3)C2C1=O (stereo not given) | 2.27 | 1.14 | 1.04 | 0.802 | 0.576 | -0.319 | -0.575 | 0.253 | 0.0088 | -0.112 (inactive) | -0.126 | 0.457 (inactive) | -0.293 (inactive) | 0.0535 (inactive) | 0.754 (inactive) | 0.473 | 0.203 | -0.319 | 0.363 | 0.137 |
